# Rows were chosen to be rich in hits. Some 1.3% of all compounds tested hit in one or more screens of this group.
# RecA intein inh: blocks M. tuberculosis RecA intein splicing | P9WHJ3 | inhibition, % (concentration not given with the values) | cell-free RecA intein splicing, fluorescence | 290,000 tested, 0.75% active; in the data active = inhibition above about 30%; inconclusive = no clear call, values can overlap the other calls
# Target sequence (P9WHJ3 whole entry, looked up): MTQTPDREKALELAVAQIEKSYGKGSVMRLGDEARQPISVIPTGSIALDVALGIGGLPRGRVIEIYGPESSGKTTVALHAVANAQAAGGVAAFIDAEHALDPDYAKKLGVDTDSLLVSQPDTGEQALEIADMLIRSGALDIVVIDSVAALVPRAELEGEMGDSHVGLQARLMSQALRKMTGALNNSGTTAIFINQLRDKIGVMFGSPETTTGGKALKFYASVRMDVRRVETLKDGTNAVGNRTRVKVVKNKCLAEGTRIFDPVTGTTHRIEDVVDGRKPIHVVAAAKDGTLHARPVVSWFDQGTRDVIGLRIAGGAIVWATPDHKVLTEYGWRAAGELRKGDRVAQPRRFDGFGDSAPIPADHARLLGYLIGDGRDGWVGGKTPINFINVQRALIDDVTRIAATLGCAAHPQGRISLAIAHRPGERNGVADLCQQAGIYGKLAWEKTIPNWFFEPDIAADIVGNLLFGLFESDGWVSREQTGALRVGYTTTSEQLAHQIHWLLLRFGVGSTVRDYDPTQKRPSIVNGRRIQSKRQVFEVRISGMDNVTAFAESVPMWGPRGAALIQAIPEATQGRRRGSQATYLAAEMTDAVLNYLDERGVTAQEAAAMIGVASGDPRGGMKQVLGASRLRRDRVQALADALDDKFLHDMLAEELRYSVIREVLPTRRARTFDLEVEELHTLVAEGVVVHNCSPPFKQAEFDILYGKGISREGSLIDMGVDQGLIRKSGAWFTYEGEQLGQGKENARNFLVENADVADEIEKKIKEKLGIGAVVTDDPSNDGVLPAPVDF
# Rv3671c inh: inhibitors of M. tuberculosis serine protease Rv3671c; P9WHR9; inhibition, % at 5.96 µM; 320,000 tested, 0.048% active; AID 2606; in the data active = inhibition above about 38%;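 note: extracellular domain of Rv3671c used as enzyme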
# Mtb UGM inh: blocks M. tuberculosis UGM enzyme; P9WIQ1; 320,000 tested, 0.06% active; inhibition, % at 10 µM; AID 504406; purified UGM, fluorescence polarization probe displacement; in the data active = inhibition above about 10%, passing the limit was not always enough; inconclusive = no clear call, values can overlap the other calls
# BJeLR lethal: BJeLR cell viability loss | BJeLR (HRASV12) viability, CellTiter-Glo ATP luminescence, 48 h | inhibition, % (concentration not given with the values) | 300,000 tested, 0.17% active; in the data active = inhibition above about 50%; inconclusive = no clear call, values can overlap the other calls
# FadD28 FP inh: inhibitors of Mycobacterium tuberculosis FadD28 bisubstrate binding; FadD28 bisubstrate probe binding, fluorescence polarization; inhibition, % at 12.5 µM; 360,000 tested, 0.22% active; AID 588549; in the data active = inhibition above about 8.5%, passing the limit was not always enough; inconclusive = no clear call, values can overlap the other calls
# PrP UTR inh: inhibition of PrP 5' UTR reporter expression | AID 488862 | 340,000 tested, 0.35% active | cell-based PrP 5' UTR mRNA reporter, plate reader | inhibition, % (test concentration not listed); in the data active = inhibition above about 52%
# PrP UTR cherry: prion 5' UTR mRNA inhibition, cherry-pick retest; shares compounds with PrP UTR inh; cell-based prion protein 5' UTR reporter, plate reader; inhibition, % at 2.5 µM; 1,100 tested, 48% active; AID 504592; in the data active = inhibition above about 54%; inconclusive = no clear call, values can overlap the other calls
# A number is an active result; 0 = inactive; ? = inconclusive; - = not tested or not shown.
SMILES,RecA intein inh,Rv3671c inh,Mtb UGM inh,BJeLR lethal,FadD28 FP inh,PrP UTR inh,PrP UTR cherry
CCC1(OC(=O)CN)C(=O)OCc2c1cc1n(c2=O)Cc2cc3ccccc3nc2-1 (configuration not stated),0,0,0,90,0,83,88
CS(=O)(=O)c1nc(-c2ccc(F)cc2)cc(C(F)(F)F)n1,-,-,-,0,0,0,-
C[C@H]1CN([C@@H](C)CO)S(=O)(=O)c2ccc(/C=C/c3ccccc3)cc2O[C@H]1CN(C)C(=O)NC1CCCCC1,-,-,-,-,0,-,-
CC(=O)OC1C(O)C(C)OC(OC2C(OC(=O)C3CCC4C(C3)OC3(CC(OC(=O)/C=C/c5ccccc5)C(C)CO3)C43CO3)OC(C)C(O)C2OC(C)=O)C1O (configuration not stated),-,-,-,-,0,84,83
COc1cc(/C=C/C(=O)O)ccc1O,0,0,0,0,0,0,-
OCC1OC(Oc2c[nH]c3ccccc23)C(O)C(O)C1O (configuration not stated),0,0,0,0,0,68,0
Cc1nc2ccc(C(=O)Nc3ccc4c(c3)OCC(=O)N4)cn2c1N(C)C(=O)CCc1ccccc1,-,-,-,-,0,-,-
Nc1ncnc2c1ccn2[C@@H]1O[C@H](CO)[C@@H](O)[C@H]1O,-,0,0,111,0,81,88
C[C@H]1CCC/C=C/[C@@H]2C[C@H](O)C[C@H]2[C@H](O)/C=C/C(=O)O1,-,0,0,-,0,79,87
CCN(CC)c1ccc(C(=O)NNC(=O)CCl)cc1,0,0,0,0,0,0,-
CN(Cc1ccccc1)C(=O)Cn1nnc(-c2ccccc2)c1COc1ccccc1,-,-,-,-,0,-,-
COc1cc([C@@H]2c3cc4c(cc3[C@H](O)[C@H]3COC(=O)[C@H]23)OCO4)cc(OC)c1OC,0,0,0,0,0,67,85
CCN(CC)C(=O)c1cccc2c1C(=O)c1ccccc1-2,-,0,0,0,0,0,-
COc1cc(C(c2c(C)[nH][nH]c2=O)c2c(C)[nH][nH]c2=O)ccc1OC(=O)c1cccc([N+](=O)[O-])c1,-,0,0,-,0,0,-
N=c1ccn2c(n1)O[C@H]1[C@@H](CO)[C@H](O)O[C@H]12,-,0,0,-,0,52,0
CCOc1cc(/C=C/C(=O)c2ccc3c(c2)OCCO3)ccc1OCC(=O)N(C)C,0,0,0,0,0,60,0
Cc1ccccc1-c1csc(C(O)c2ccccc2)n1 (configuration not stated),-,-,-,-,0,-,-
Nc1nc(-c2nonc2N)no1,0,0,0,0,0,71,0
CCCNC(=O)C1(C)CCN1C(=O)c1ccc(C(C)(C)C)cc1 (configuration not stated),-,-,-,-,0,-,-
O=C(Nc1ccc2c(c1)OCO2)c1cc(C2CCCCN2C(=O)c2ccc(Cl)cc2)on1 (configuration not stated),-,-,-,-,0,-,-
O=C(CCCc1ccncc1)c1ccccc1,-,-,-,-,0,0,-
Cc1cccc(NC(=O)C(C)Sc2ncnc3sccc23)c1 (configuration not stated),-,-,-,-,0,-,-
COc1ccc(C(C#N)=C2C=CC(=NO)C(C)=C2Cl)cc1,-,-,-,-,0,71,0
COc1cc(C2c3cc4c(cc3C(O)C3COCC23)OCO4)cc(OC)c1OC (configuration not stated),-,-,-,-,0,0,-
CC1=NNC(=O)C1Br (configuration not stated),-,-,-,-,0,0,-
SMILES,RecA intein inh,Rv3671c inh,Mtb UGM inh,BJeLR lethal,FadD28 FP inh,PrP UTR inh,PrP UTR cherry
CN(CCCNC(=O)CSc1cc(=O)n(C)c2ccc(Cl)cc12)Cc1ccccc1,0,0,0,0,0,0,-
O=C1NC[C@H](Cc2ccccc2)N(CC2CCN(CCc3ccc(-c4ccccc4)cc3)CC2)C1=O,-,-,-,-,0,0,-
O=c1c2ccccc2cnn1-c1nc2ccccc2[nH]1,0,-,-,82,0,92,91
CCCc1c(C(=O)Nc2ccc(C(F)(F)F)cc2)cnn1-c1ccccc1,0,0,0,0,0,65,0
COC1C(C)OC(OC2CC(C)(O)Cc3cc4c(c(O)c32)C(=O)c2c(O)cc3c(c2C4=O)OC2OC3(C)C(O)C(N(C)C)C2O)C(OC)C1(C)OC (configuration not stated),-,-,-,-,0,90,81
CC(C)CNC(=O)c1ccc(-c2ccc(F)c(F)c2)c2ccoc12,-,-,-,-,0,-,-
O=C(CC(O)CCc1ccccc1)c1ccc(O)cc1 (configuration not stated),-,0,-,-,0,79,0
Cc1cc2sc3ccc(C#CC4(O)CCCCC4)cc3c(=O)c2cc1C,0,0,0,0,0,92,93
Cc1ccc(-c2cc3c(nn2)-c2ccccc2C3=O)cc1,0,0,0,0,0,76,82
COc1cc2[nH]c(=O)n(C3CCCCC3)c(=O)c2cc1OC,0,0,0,0,0,0,-
Cc1cccc(N(NC(=O)C(C)(C)O)C(=O)c2ccccc2)c1,0,0,0,0,0,67,0
CSc1ccccc1NC(=O)C(C)N(C)CC(=O)N1CCN(Cc2ccccc2)CC1 (configuration not stated),-,-,-,-,0,74,0
O=C(Nc1cccnc1)OC1CCCCC1,0,0,0,0,0,75,0
c1c2c(cc3sc(N4CCOCC4)nc13)OCCO2,0,0,0,0,0,56,?
CCOC(=O)COc1cccc2c(=O)n(CC(=O)NCc3ccc(F)cc3)ccc12,0,0,0,0,0,60.4,84.1
C#CCN(C[C@@H]1[C@@H](OC(=O)NCC2CCCCC2)[C@@H](OC(=O)NCC2CCCCC2)Cn2c(=O)n(CCCCCC)c(=O)n21)S(=O)(=O)c1ccc(C)cc1,-,-,-,-,0,-,-
NC(=S)c1cn(C2OC(CO)C(O)C2O)c2ncnc(N)c12 (configuration not stated),0,0,0,62,0,61,83
Cc1cc(-c2ccccc2)n(-c2cc(N/N=C/c3ccccc3O)ncn2)n1,-,0,0,-,0,76,90
CC(=O)c1ccc(-c2cccs2)s1,0,0,0,0,0,69,0
CCOc1ccccc1OCCCC(=O)N1CCN(S(=O)(=O)c2ccc(Cl)cc2)CC1,-,0,0,-,0,87,0
Cc1oc2c(c1C(=O)c1ccccc1)C(=O)C(=O)c1ccccc1-2,0,0,0,0,0,0,-
C(=NN1CCCCCC1)c1ccc2ccccc2n1,-,-,-,-,0,94,91
CC(C)NC(=O)C1Cc2c(-c3ccccc3Oc3ccccc3)ccnc2O1 (configuration not stated),-,-,-,-,0,-,-
C(=N\Nc1nc2ccccc2[nH]1)/c1ccccn1,0,-,-,54,0,52,?
Oc1ccc(Cl)cc1C=Nc1ccccc1Br,0,0,0,0,0,57,0
SMILES,RecA intein inh,Rv3671c inh,Mtb UGM inh,BJeLR lethal,FadD28 FP inh,PrP UTR inh,PrP UTR cherry
CCOc1cc(/C=C/C(=O)c2ccc(O)cc2)ccc1OCC(=O)N(C)C,0,0,0,0,0,0,-
Cc1cnc(CNC(=O)c2csc([C@H]3C[C@H](O)[C@@H](CO)O3)n2)cn1,-,-,-,-,0,-,-
O=C(O)c1cc2c(s1)CCCC2,-,0,0,0,0,0,-
COc1cccc(S(=O)(=O)N(C)C[C@@H]2OCc3cn(nn3)CCCC(=O)N([C@H](C)CO)C[C@H]2C)c1,-,-,-,-,0,-,-
OCCN(CCO)c1ccc2ccccc2c1,0,0,0,0,0,0,-
CCSC(=O)N=Nc1ccc(O)cc1,-,-,-,-,0,56,0
